Rows were chosen to be rich in hits. Some 7.8% of all compounds tested hit in one or more screens of this group.
Vaccinia Venus – inhibitors of vaccinia virus (Venus reporter); Vaccinia virus Venus reporter expression, fluorescence; Potency, µM (highest dose often 36.5 µM), for inactives: at the top dose activity change, negative = inhibition, hits mostly inhibitors; 0.46% of 330,000 active; calls by dose curve; tested in A549 cells; note: potency is the fitted concentration of half-maximal effect; nearly all actives have a fitted effect of over 30% in size
HCV inh – HCV inhibition; Huh7.5.1 HCVcc-Cre infection, luciferase reporter, 44 h; Potency, µM (highest dose often 41.8 µM), for inactives: at the highest dose activity change, negative = inhibition, most hits filed as inhibitors; 3.4% of 340,000 active; AID 651820; active = well fitted inhibition curve with a large enough effect; inconclusive = small, poorly fitted or top-dose-only effect, or another doubt; inactive = no such curve, though single readings can be large or run the other way; note: potency is the fitted concentration of half-maximal effect
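Antiviral activity was scored by luciferase reporter output from cells infected with HCVcc-Cre (~0.5 moi) in presence of compound, 44 h infection period, cells seeded 1,000/well 4 h prior.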
Lassa entry inh – inhibitors of Lassa virus binding or cell entry. Potency, µM (top dose mostly 37.9 µM), inactives show top-dose activity change, negative = inhibition, hits mostly inhibitors. 1.2% of 300,000 active. Lassa virus pseudotype entry inhibition, cell reporter; calls by dose curve; tested in HEK293 cells; note: potency is the fitted concentration of half-maximal effect; nearly all actives have a fitted effect of over 50% in size
Marburg entry inh – Marburg virus entry inhibition. Marburg virus pseudotyped entry inhibition, cell reporter. AID 540276. Potency, µM (highest dose often 37.8 µM), inactives show at the top dose activity change, negative = inhibition, most hits filed as inhibitors. 1.8% of 300,000 active; calls by dose curve; tested in HEK293 cells; note: potency is the fitted concentration of half-maximal effect
VACV mCherry inh – inhibitors of vaccinia virus infection (mCherry reporter signal). Potency, µM (highest dose often 36.5 µM), for the others: at the top dose activity change, negative = inhibition, most hits filed as inhibitors. 0.63% of 310,000 active. AID 720579. Vaccinia virus mCherry reporter infection, fluorescence; calls by dose curve; tested in A549 cells; note: potency is the fitted concentration of half-maximal effect; nearly all actives have a fitted effect of over 35% in size
HCMV antiviral – inhibitors of human cytomegalovirus; HFF cells, HCMV-luciferase reporter, 72 h; hits give low values; 4.5% of 410,000 active; activity change, negative = inhibition, % at 57.5 µM; in the data active = activity change below about -60%; inconclusive = no clear call, values can overlap the other calls; inactive = above about -39%
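Two-dose cell screen: HFF monolayers treated with compounds and infected with luciferase-expressing HCMV at 1 PFU/cell, 72 h at 37C, then lysed for luciferase measurement.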
An asterisk follows results filed as active; i = inactive; ? = inconclusive; nt = no result shown; ! = a repeat was not active; [ ] = remark or other dose. % is set by controls: 0 for no effect and ±100 for the full control effect.

SMILES	Vaccinia Venus	HCV inh	Lassa entry inh	Marburg entry inh	VACV mCherry inh	HCMV antiviral
COC(=O)C1(O)CC(c2ccccc2)C(C(=O)c2ccccc2)N1c1ccc(Br)cc1 (stereo not given)	nt	nt	nt	nt	nt	-14.2
Cc1cc2oc(=O)cc(C)c2cc1NC(=O)CCl	?	?	?	?	?	-100.4*
CCc1ccccc1NC(=O)CNC(=O)c1ccc(S(=O)(=O)NCc2ccco2)cc1	-1.2%	nt	nt	nt	-3.1%	-102.1*
Cc1c(C(=O)N2CC3CCC2C3)sc2ncnc(NCc3ccco3)c12 (stereo not given)	-17.4%	nt	nt	nt	-1.8%	nt
CCC(=O)Nc1cc2[nH]c(=O)cc(C)c2cc1C	nt	9.5%	nt	nt	nt	-17.8
CCc1ccc(NC(=O)Cn2c(=O)n(CCC(=O)NCCc3ccc(OC)c(OC)c3)c(=O)c3ccccc32)cc1	16.9%	nt	-2.9%[46.1 µM]	7.2%[46.1 µM]	26.6%	-0.8
FC(F)(F)c1nc(N2CCCC2)ncc1-c1nnnn1-c1ccccc1	nt	11.2µM*	-0.7%	-15.8%	nt	-71.7*
O/C(=C\c1ccc2ccccc2n1)c1ccncc1	-19.9%	-21.3%	nt	nt	-5.0%	-101.2*
COC(=O)c1ccccc1NC(=O)c1nc(S(=O)(=O)Cc2ccccc2)ncc1Cl	nt	-0.2%	nt	nt	nt	-110.0*
COc1ccccc1NC(=O)NCCCl	10µM*	-0.9%	24.7%	-2.9%	10µM*	50.3
Cc1ccc(NS(=O)(=O)c2cccc3cccnc23)c(Br)c1	-8.8%	-4.3%	3.1%[46.1 µM]	-9.2%[46.1 µM]	i	-82.3*
CCN1/C(=C\c2ccc3cc(C)ccc3[n+]2CC)Sc2cc(C)c(C)cc21	nt	2.82µM*	nt	?	nt	-96.7*
O=C(Nc1sc2c(c1C(=O)O)CCCCC2)c1ccccc1	-24.4%	?	?	7.08µM*	i	10.8
CCCc1cc(=O)n2nc(N3CCC(C(=O)N4CCN(c5ccc(OC)cc5)CC4)CC3)sc2n1	nt	?	nt	nt	nt	-86.8*
COc1cccc(C2(CC(=O)N3CCCCC3CO)CC(=O)N(C)C2=O)c1 (stereo not given)	7.0%	nt	nt	nt	-6.7%	nt
COc1ccc([C@@H]2[C@@H](C(=O)N3CCOCC3)CC(=O)N2C(=O)/C=C/c2ccccc2)cc1	nt	nt	nt	nt	nt	-29.0
COCCCNC(=O)c1ccc(-n2c(-c3ccccc3)cc3c2CCCCC3)cc1	-11.4%	nt	-22.4%[46.1 µM]	nt	-15.3%	?
Cc1nc2ncnn2c(N2CCN(C(c3ccccc3)c3ccccc3)CC2)c1C	nt	?	?	-5.5%	nt	-69.5*
CC1(C)[C@H]2CC[C@]1(C)[C@H](NC(=O)CCN1CCCCC1)C2	nt	nt	nt	-18.7%	nt	nt
Cc1cccc([N+](=O)[O-])c1NC(=O)CN(Cc1ccccc1)Cc1ccccc1	-19.5%	?	?	?	i	-61.0*
COc1cc(CNCCc2ccc(S(N)(=O)=O)cc2)ccc1OCC(=O)NC1CCCCC1	nt	?	4.3%	?	nt	13.3
COc1ccc(CNC(=O)c2cc3ccccn3n2)c(OC)c1	-3.2%	nt	-2.4%[46.1 µM]	nt	-7.1%	20.9
CCC(=O)Oc1cc(C(C)(C)C)cc2cc(-c3nc(-c4ccc(OC)cc4OC)no3)c(=O)oc12	2.0%	nt	15.1%[46.1 µM]	nt	-9.0%	-39.2
COc1ccc(C(=O)C[n+]2ccc(N(C)C)cc2)cc1	-16.3%	?	?	1.9%[46.1 µM]	i	-68.1*
O=C(CSc1nnc(-c2ccc(Br)cc2)o1)N1CCN(C(=O)c2ccco2)CC1	5.01µM*	?	?	-2.8%	0.631µM*	-24.9
SMILES	Vaccinia Venus	HCV inh	Lassa entry inh	Marburg entry inh	VACV mCherry inh	HCMV antiviral
CC(C)(C)C(=O)NC(=S)Nc1cccc(C(=O)O)c1	-9.5%	-8.4%	3.0%[46.1 µM]	?	-14.7%	-3.5
O=c1nc(-c2ccccc2)c2ccccc2[nH]1	-9.7%	-7.4%	1.1%	-5.4%	nt	18.0
O=c1c2oc3ccccc3c2n(Cc2ccccc2F)c(=O)n1Cc1ccccc1	-18.7%	nt	29.4%[46.1 µM]	nt	-15.0%	-12.0
Cc1c(C(O)CN2CCN(Cc3ccc4c(c3)OCO4)CC2)c2ccccc2n1C (stereo not given)	-5.1%	17.8µM*	?	?	-21.1%	-28.0
Nc1c(C(=O)C2CC2)sc2nc(-c3ccccc3)cc(C(F)(F)F)c12	nt	-26.0%	-14.0%	?	nt	-77.1*
CCc1nn2c(=O)cc(COC(=O)c3cccc(NC(=O)COc4ccccc4)c3)nc2s1	-10.7%	nt	?	nt	i	79.0
COc1cccc(N2CCN(S(=O)(=O)c3ccc4ccccc4c3)CC2)c1	-17.5%	22.4µM*	?	?	-10.7%	-25.1
CCOC(=O)c1ccccc1NC(=O)c1nn(-c2ccc(C)cc2)c(=O)n(C)c1=O	-7.6%	nt	?	nt	-7.6%	27.8
CCOc1ccc(Nc2nc3cc(S(=O)(=O)N(CC)CC)ccc3o2)cc1	?	10µM*	?	?	?	nt
Clc1ccc(Nc2ncnc3ccc(Br)cc23)cc1	?	?	-22.5%	?	?	-83.0*
CC(C)CC(=O)/C=C/n1c(=S)oc2ccccc21	-3.0%	14.1µM*	12.8%	-16.0%	-11.1%	57.2
CC(C)c1ccc(N2C(=O)CSC23C(=O)N2CCCc4cccc3c42)cc1 (stereo not given)	nt	-6.5%	-1.1%	7.9%	nt	-110.6*
COc1cccc(CSc2nnc(C(F)(F)F)n2Cc2ccc(F)cc2)c1	nt	-8.3%	?	4.7%	nt	0.3
CCOc1ccc(S(=O)(=O)N(C)C)cc1-c1nc2c(C(C)(C)C)nn(C)c2c(=O)[nH]1	-1.8%	8.3%	-20.4%	2.0%	-13.1%	-17.4
Cc1cc(/C=N/n2cnnc2)c(C)n1-c1ccc(OCc2ccc(Cl)cc2)cc1	-22.6%	7.94µM*	?	?	?	-91.5*
Cc1cc(C)c2c(=O)n3c(nc2c1)C(Cc1ccccc1)NC(=O)c1cc2ccccc2cc1-3 (stereo not given)	-23.5%	nt	nt	nt	i	-71.9*
CCOC(=O)c1cccc(NC(=O)c2cc(S(=O)(=O)N3CCCCCC3)cn2C)c1	-6.8%	nt	5.9%[46.1 µM]	nt	-10.2%	-17.5

Bioassay records: PubChem, National Center for Advancing Translational Sciences (NCATS)
